Source: PubChem BioAssay AID1347076 (National Center for Advancing Translational Sciences (NCATS), 2019)
The campaign covered roughly 400,000 compounds. About 13,000 (3.2%) were called active. A call without a number means that no potency is given here. Another 18% or so got no clear call; they are omitted. This is one part of a sample in which actives are shown more often than they occur. Calls follow the shape of the dose curve; as a rule, active = well fitted cell-killing curve with a large enough effect; inconclusive = small, poorly fitted or top-dose-only effect, or effect the other way; inactive = flat fitted curve, though single readings scatter.

test: qHTS assay for MDR1-selective chemotherapeutics: Primary screen using the drug-selected MDR subline cells KB-V1; conditions: KB-V1 MDR cells viability, CellTiter-Glo, 72 h; series mostly up to 46.1 µM; also: nearly all actives have a fitted effect of over 60% in size
Summary of the method: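 Cytotoxicity toward P-gp-expressing KB-V1 cells was determined as loss of CellTiter-Glo luminescence after 72 h at 37 degrees C. Compounds were tested in quantitative HTS format across a concentration range, with curves fitted to normalized data.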
Potency is read from the fitted curve at half-maximal effect.

Compound	Potency
Cc1cc(O)cc(O)c1C(=O)Cc1cnn(-c2ccccc2)c1	16.4 µM (active)
CCC1NC(=O)c2cccnc2-n2c1nc1ccc(C)cc1c2=O (centres undefined)	inactive
CC1(C)NC(=O)N(CC(=O)Nc2ccc(-c3ccccc3)cc2)C1=O	inactive
Cc1ccc(C)c(C(O)c2ncc(-c3cccc4ccccc34)[nH]2)c1 (centres undefined)	inactive
CCOc1ccccc1NC(=O)Cn1c(=O)n(Cc2ccccc2)c(=O)c2c(C)c(C(=O)N(C)C)sc21	inactive
CCOC(=O)C1CCN(Cc2nnc(-c3cccc(Br)c3)o2)CC1	inactive
Cc1ccc(S(=O)(=O)N2CCOCC2)cc1C(=O)NCc1ccc(F)cc1	inactive
COc1ccc(NC(=O)CSc2nc3ncccc3[nH]2)c(OC)c1	inactive
CC(=NCc1ccco1)c1c(C(F)(F)F)[nH]n(-c2nc3ccccc3s2)c1=O	9.2 µM (active)
C[C@H]1COc2cc(N3CCSCC3)ccc2S(=O)(=O)N1	inactive
O=C(NC(C(=O)NCCN1CCOCC1)C12CC3CC(CC(C3)C1)C2)C1CCCCC1 (centres undefined)	14.6 µM (active)
CC(C)Oc1ccc(CN2CCC2(C)C(=O)NCc2ccc(C(F)(F)F)cc2)cc1 (centres undefined)	inactive
CN(c1ccccc1)S(=O)(=O)c1ccc(Cl)c(C(=O)OCC(=O)NCc2ccco2)c1	inactive
O=S(=O)(c1ccc(SCc2ccccc2)nc1)N1CCCCCC1	inactive
COc1ccc(NC(=O)CN(C)C(=O)c2cc(C3CC3)nn2-c2ccccc2)cc1	inactive
COc1ccc(Nc2cc(C)nc(-n3nc(C)cc3C)n2)cc1	0.231 µM (active)
CCOC(=O)c1c(C)[nH]c(C(=O)OCC(=O)N2CCCC2=O)c1C	inactive
Cc1ccccc1Nc1nnc(SCC(=O)c2cc3ccccc3o2)s1	inactive
CC(=O)Nc1ccc(C=Cc2ccc([N+](=O)[O-])cc2)cc1	inactive
Cc1ccc2[nH]c(=O)c(CN(CC3COCCO3)C(=O)Nc3ccccc3C)cc2c1 (centres undefined)	inactive
Cc1cccc(C)c1NC(=O)CNC(=O)c1ccc(N2CCOCC2)c([N+](=O)[O-])c1	inactive
COc1ccc2[nH]c(C(=O)N3CCN(C)CC3)c(C)c2c1	inactive

Compound	Potency
COc1ccc2cc(C(=O)O)n(CC(=O)c3ccccc3)c2c1	inactive
Cc1cc(C(=O)CSc2nc(N)cc(=O)[nH]2)c(C)n1-c1cccc(F)c1	3.66 µM (active)
O=C(COC(=O)Cc1ccc(Cl)cc1Cl)NCc1ccco1	inactive
CCC1(C(=O)c2ccccc2)C(c2cccc([N+](=O)[O-])c2)C1(C(=O)OC)C(=O)OC (centres undefined)	23.1 µM (active)
CCn1cc2nc(SCc3cccc(F)c3)n(CCc3ccccc3)c(=O)c2n1	inactive
Cn1c(NCc2cccnc2)nc2cc(-c3ccc(F)cc3)sc2c1=O	inactive
O=C(Cn1c(=O)nc(-c2ccccc2)c2cc(Cl)ccc21)NCc1ccc(Cl)cc1	inactive
COc1ccc(N(CC(=O)NCCc2ccc(Cl)cc2)S(=O)(=O)c2c(C)nn(C)c2C)cc1	inactive
CSCCC(NC(=O)COc1ccccc1)C(=O)N(C)CC(=O)Nc1ccc(C)cc1 (centres undefined)	16.4 µM (active)
COc1ccccc1OCCOc1ccc(/C=N/n2cnnc2)cc1	inactive
Cc1ccc(-n2c(C)cc(/C=N/Nc3ccc([N+](=O)[O-])cn3)c2C)c(C)c1	inactive
CN(C1CCS(=O)(=O)C1)S(=O)(=O)c1ccc2ccccc2c1 (centres undefined)	inactive
CC(C)OCCCn1c(SCC(=O)c2ccccc2)nc2c(sc3ccccc32)c1=O	inactive
Cc1cc2nc(-c3ccco3)c(Cc3cccc(F)c3)n2c(C)c1Br	inactive
COc1ccc(S(=O)(=O)N2CCC(C(=O)N3CCOCC3)CC2)cc1OC	inactive
CCN(CCO)C(=S)Nc1cc(C(=O)OC)ccc1C(=O)OC	inactive
COCCNc1nc(-n2nc(C)cc2C)nc2sc3c(c12)CCCC3	9.2 µM (active)
COC(=O)c1ccc(CN2C(=O)C(Cc3ccccc3)ON=C2c2ncccc2C)o1 (centres undefined)	inactive
CC(Sc1oc(-c2ccco2)nc1S(=O)(=O)c1ccc(Br)cc1)c1ccccc1 (centres undefined)	inactive
CC1CCN(c2ccc([N+](=O)[O-])c(SCCO)c2)CC1	inactive
CSc1ccc(CNC(=O)C2(C)CCCN2C)cc1 (centres undefined)	inactive
FC(F)(F)c1cccc(NC(=S)Nc2cccc(Cl)c2)c1	inactive

Compound	Potency
c1coc(CNc2ncnc3ccccc23)c1	inactive
NC(Cc1ccc(F)cc1)c1csc(Nc2nncc3ccccc23)n1 (centres undefined)	inactive
Cc1ccc(CNC(=O)CN2CCN(Cc3ccc(Cl)cc3)C2=O)cc1	inactive
COc1ccc(-c2nn(-c3ccccc3)cc2/C=N/Nc2ccccn2)cc1OC	3.66 µM (active)
COc1cc(CNCc2ccc3c(c2)OCO3)c([N+](=O)[O-])cc1OC	inactive
CC(C)CNC(=O)C(=O)NCC(c1ccc2c(c1)OCO2)N1CCOCC1 (centres undefined)	inactive
COc1ccc(N2C(=O)CSC23C(=O)N(Cc2cccc(F)c2)c2ccccc23)cc1Cl (centres undefined)	16.4 µM (active)
CCN1CCN(c2ccc(/C=C/c3ccnc4ccccc34)cc2)CC1	inactive
O=[N+]([O-])c1cc(-c2nc(-c3ccccc3)no2)ccc1NCc1ccco1	inactive
C[C@@H]1CC2=C(C(=O)OC(C)(C)O2)[C@@H](C2CC2)O1	inactive
Cc1ccc(SCC(=O)Nc2ccc3c(c2)OCCO3)cc1	inactive
Cc1cccc2c1-c1sc(C(=O)Nc3ccc(F)cc3F)cc1CO2	inactive
Cc1cccc(NC(=O)Cn2c(=O)n(Cc3ccccc3)c(=O)c3c(C)c(C)sc32)c1	5.17 µM (active)
CC(=O)Nc1cccc(-c2ccnc3c2CC(C)(C(=O)NCc2ccccc2)O3)c1 (centres undefined)	16.4 µM (active)
CCn1c(CSc2ncccn2)nnc1SCC(=O)N1c2ccccc2CC1C (centres undefined)	11.6 µM (active)
CCCCN1C(=O)C(CC(=O)NCc2cccs2)CC(C(=O)N2CCOCC2)=C1C (centres undefined)	inactive
O=C(COC(=O)c1cncc(Br)c1)Nc1ccc(S(=O)(=O)N2CCOCC2)cc1	inactive
CNS(=O)(=O)c1ccc2c(c1)[nH]c(=S)n2C	inactive
CC(C)Cc1ccc(S(=O)(=O)N2CCN(C(=O)c3ccco3)CC2)cc1	7.31 µM (active)
COc1ccc(N(Cc2ccccc2)S(=O)(=O)c2cccc(C(=O)O)c2)cc1	inactive
